Tested on: Vero E6 infected with SARS-CoV-2
Assay: inhibition of SARS-CoV-2 cytopathic effect; higher = more antiviral protection, active = above 15
Settings: 48 h

Measured: inhibition of SARS-CoV-2 cytopathic effect

CC(=O)NCCCS(=O)(=O)O [acamprosate]
inactive: 1 nM -2.95% | 8.33 nM 1.47% | 100 nM -2.01% | 833.33 nM -3.15% | 10000 nM -1.78%

C[C@@H](c1nc(-c2ccc(C#N)cc2)cs1)[C@](O)(Cn1cncn1)c1ccc(F)cc1F [ravuconazole]
inactive: 1 nM -0.11% | 8.33 nM -0.67% | 100 nM -0.09% | 833.33 nM -0.86% | 10000 nM 0.29%

CN1c2ccccc2C(NCCCCCCC(=O)O)c2ccc(Cl)cc2S1(=O)=O (stereo not given) [tianeptine]
inactive: 1 nM 6.9% | 8.33 nM -1.19% | 100 nM 0.25% | 833.33 nM 2.13% | 10000 nM -1.2%

C[C@@H]1O[C@@H]1P(=O)(O)O
inactive: 1 nM 0.82% | 8.33 nM -0.13% | 100 nM -0.02% | 833.33 nM 0.37% | 10000 nM 0.09%

O=C1NC(=O)c2c1c1c3ccccc3[nH]c1c1[nH]c3ccccc3c21 [arcyriaflavin-a]
inactive: 1 nM -5.59% | 8.33 nM -1.16% | 100 nM -3.16% | 833.33 nM -3.59% | 10000 nM -10.1%

CCOC(=O)n1ccn(C)c1=S [carbimazole]
inactive: 1 nM -1.34% | 8.33 nM -2.13% | 100 nM -2.63% | 833.33 nM -3.71% | 10000 nM 1.38%

C[N+](C)(C)NCCC(=O)O [meldonium]
inactive: 1 nM -1.15% | 8.33 nM -0.85% | 100 nM -2.99% | 833.33 nM -0.28% | 10000 nM -2.51%

CC(C)(CC(=O)N1CCCC1)NCC(=O)N1C[C@@H](F)C[C@H]1C#N
inactive: 1 nM 1.83% | 8.33 nM 0.33% | 100 nM -0.99% | 833.33 nM -1.3% | 10000 nM -0.94%

c1ccc(CN(CC2=NCCN2)c2ccccc2)cc1 [antazoline]
inactive: 1 nM -3.99% | 8.33 nM -2.45% | 100 nM -2.58% | 833.33 nM -1.01% | 10000 nM -3.78%

N#Cc1c(Oc2ccc(F)c(NC(=O)Cc3cccc(C(F)(F)F)c3)c2)ccc2nc(NC(=O)C3CC3)sc12
inactive: 1 nM 0.58% | 8.33 nM 2.74% | 100 nM 2.56% | 833.33 nM 0.34% | 10000 nM -7.91%

O=C(O)c1cc(O)c2ccc(Cl)cc2n1 [7-chlorokynurenic-acid]
inactive: 1 nM 1.64% | 8.33 nM 1.28% | 100 nM 1.02% | 833.33 nM 1.24% | 10000 nM 1.89%

COc1cc2c(cc1OC)-c1c/c(=N\c3c(C)cc(C)cc3C)n(C)c(=O)n1CC2 [trequinsin]
inactive: 1 nM 1.9% | 8.33 nM 2.01% | 100 nM -0.55% | 833.33 nM 3.41% | 10000 nM 6.34%

CC(C)NC[C@@H](O)COc1ccc(CC(N)=O)cc1 (racemic) [atenolol-(+/-)]
inactive: 1 nM -2.25% | 8.33 nM 0.225% | 100 nM 0.74% | 833.33 nM 0.24% | 10000 nM -0.8%

Cc1onc(-c2ccccc2)c1-c1ccc(S(N)(=O)=O)cc1 [valdecoxib]
inactive: 1 nM 0.48% | 8.33 nM -0.66% | 100 nM -0.48% | 833.33 nM 3.3% | 10000 nM 0.55%

OCCC#Cc1nc(-c2ccc(F)cc2)c(-c2ccncc2)n1CCCc1ccccc1
inactive: 1 nM 2.21% | 8.33 nM -1.75% | 100 nM -1.41% | 833.33 nM 0.51% | 10000 nM 2.27%

COC(=O)Nc1ccc2[nH]cc(CCNC(C)=O)c2c1
inactive: 1 nM -2.08% | 8.33 nM -0.32% | 100 nM -1.52% | 833.33 nM -7.74% | 10000 nM -1.85%

CC(C)(N)CC12CC3CC(CC(C3)C1)C2 [somantadine]
inactive: 1 nM -2.05% | 8.33 nM -1.35% | 100 nM -0.66% | 833.33 nM -1.44% | 10000 nM -6.1%

O=S1(=O)OC(c2ccc(O)cc2)(c2ccc(O)cc2)c2ccccc21 [phenolsulfonphthalein]
inactive: 1 nM -0.46% | 8.33 nM -1.87% | 100 nM -1.84% | 833.33 nM -1.16% | 10000 nM 3.89%

CN(Cc1cc(Br)cc(Br)c1N)C1CCCCC1 [bromhexine]
inactive: 1 nM 0.85% | 8.33 nM 0.02% | 100 nM 2.7% | 833.33 nM 3.11% | 10000 nM 11.6%

CCOC(=O)C1=C(C)NC(C)=C(C(=O)OCC)C1c1ccccc1/C=C/C(=O)OC(C)(C)C [lacidipine]
inactive: 1 nM 2.1% | 8.33 nM -0.72% | 100 nM 0.07% | 833.33 nM 3.01% | 10000 nM 3.85%

O.O.O.O.O=C([O-])CC(O)(CC(=O)[O-])C(=O)[O-].[Li+].[Li+].[Li+] [lithium-citrate]
inactive: 1 nM 0.34% | 8.33 nM -0.51% | 100 nM -1.43% | 833.33 nM 1.38% | 10000 nM 1.33%

CC(O)(P(=O)(O)O)P(=O)(O)O [etidronic-acid]
inactive: 1 nM 0.67% | 8.33 nM -1.84% | 100 nM -1.2% | 833.33 nM 0.77% | 10000 nM 0.13%

O=c1[nH]c(=O)n([C@H]2C[C@H](O)[C@@H](CO)O2)cc1/C=C/Br [brivudine]
inactive: 1 nM 1.67% | 8.33 nM 0.21% | 100 nM 0.44% | 833.33 nM -0.42% | 10000 nM -0.09%

CNS(=O)(=O)Cc1ccc2[nH]cc(CCN(C)C)c2c1 [sumatriptan]
inactive: 1 nM 1.16% | 8.33 nM 0.24% | 100 nM 1.25% | 833.33 nM 0.28% | 10000 nM -0.08%

COc1cc(C(=S)N2CCOCC2)ccc1O [vanitiolide]
inactive: 1 nM -0.99% | 8.33 nM -1.31% | 100 nM -0.6% | 833.33 nM 2.4% | 10000 nM -0.14%

CCCCCCCCCCCCCCCC[n+]1ccccc1 [cetylpyridinium]
inactive: 1 nM 1.63% | 8.33 nM 0.22% | 100 nM 1.76% | 833.33 nM -0.25% | 10000 nM -21.9%

N#CC1(c2ccc(NC(=O)c3cccnc3NCc3ccncc3)cc2)CCCC1 [apatinib]
inactive: 1 nM 1.27% | 8.33 nM 0.67% | 100 nM 0.81% | 833.33 nM 0.23% | 10000 nM -0.18%

Nc1nc(Cl)nc2c1ncn2[C@@H]1O[C@H](CO)[C@@H](O)[C@@H]1F [clofarabine]
inactive: 1 nM 0.13% | 8.33 nM 2.08% | 100 nM 1.42% | 833.33 nM 2.37% | 10000 nM 3.69%

O=C(Nc1ccc(C(=O)O)c(O)c1)c1ccccc1 [benzoylpas]
inactive: 1 nM 0.82% | 8.33 nM -2.28% | 100 nM 0.45% | 833.33 nM -0.08% | 10000 nM -0.85%

CNc1cc2[nH]c(=O)n(-c3ccc(NC(=O)NS(=O)(=O)c4ccc(Cl)s4)cc3)c(=O)c2cc1F [elinogrel]
inactive: 1 nM 3.26% | 8.33 nM 1.24% | 100 nM -3.68% | 833.33 nM 3.74% | 10000 nM -1.62%

Cn1c(=O)c2c(ncn2C)n(C)c1=O [caffeine]
inactive: 1 nM -0.58% | 8.33 nM 1.54% | 100 nM -0.63% | 833.33 nM 2.87% | 10000 nM 3.35%

O=C(NCCCN1CCOCC1)c1ccc(Cl)cc1 [eprobemide]
inactive: 1 nM 0.75% | 8.33 nM 1.72% | 100 nM 4.31% | 833.33 nM -1.08% | 10000 nM 0.69%

CCOC(=O)c1ncc2[nH]c3ccc(OCc4ccccc4)cc3c2c1COC
inactive: 1 nM 2.48% | 8.33 nM 0.26% | 100 nM 0.32% | 833.33 nM 2.46% | 10000 nM -5.3%

Nc1cc(N2CCCCC2)nc(N)[n+]1[O-] [minoxidil]
inactive: 1 nM 0.37% | 8.33 nM 0.28% | 100 nM -0.2% | 833.33 nM 1.1% | 10000 nM -0.33%
